Test results taken from PubChem BioAssay.
Activity calls are given as the source filed them. Unless noted, the rule behind the calls is not given here.

How the values were obtained:
[1] = compounds binding Alexa647 anti-His antibody – biochemical, small-molecule microarray, 635 nm fluorescence, artefact control for SMM control protein annotation, primary screen (AID 1128); settings: higher = more signal;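 note: score merges feature fluorescence with signal-to-noise for each printed compound spot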
[2] = system: Human papillomavirus type 1a E7 protein (residues 1-88); test: HPV1a E7 small-molecule binders, primary screen, biochemical, small-molecule microarray, residues 1-88, 635 nm (AID 1129); settings: small-molecule microarray binding, fluorescence 635 nm; higher = more signal
[3] = biological target: Focal adhesion kinase 1 (Homo sapiens) (UniProt Q05397); test: PTK2 protein binding on printed compound slides – biochemical, small-molecule microarray, 635/667 nm fluorescence, BSA, DTT, primary screen (AID 1130); settings: 635 nm fluorescence, higher = more signal;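 note: composite of spot emission at 667 nm and signal to noise over triplicate slides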
Sequence of Focal adhesion kinase 1 (Homo sapiens) (Q05397 whole entry, looked up): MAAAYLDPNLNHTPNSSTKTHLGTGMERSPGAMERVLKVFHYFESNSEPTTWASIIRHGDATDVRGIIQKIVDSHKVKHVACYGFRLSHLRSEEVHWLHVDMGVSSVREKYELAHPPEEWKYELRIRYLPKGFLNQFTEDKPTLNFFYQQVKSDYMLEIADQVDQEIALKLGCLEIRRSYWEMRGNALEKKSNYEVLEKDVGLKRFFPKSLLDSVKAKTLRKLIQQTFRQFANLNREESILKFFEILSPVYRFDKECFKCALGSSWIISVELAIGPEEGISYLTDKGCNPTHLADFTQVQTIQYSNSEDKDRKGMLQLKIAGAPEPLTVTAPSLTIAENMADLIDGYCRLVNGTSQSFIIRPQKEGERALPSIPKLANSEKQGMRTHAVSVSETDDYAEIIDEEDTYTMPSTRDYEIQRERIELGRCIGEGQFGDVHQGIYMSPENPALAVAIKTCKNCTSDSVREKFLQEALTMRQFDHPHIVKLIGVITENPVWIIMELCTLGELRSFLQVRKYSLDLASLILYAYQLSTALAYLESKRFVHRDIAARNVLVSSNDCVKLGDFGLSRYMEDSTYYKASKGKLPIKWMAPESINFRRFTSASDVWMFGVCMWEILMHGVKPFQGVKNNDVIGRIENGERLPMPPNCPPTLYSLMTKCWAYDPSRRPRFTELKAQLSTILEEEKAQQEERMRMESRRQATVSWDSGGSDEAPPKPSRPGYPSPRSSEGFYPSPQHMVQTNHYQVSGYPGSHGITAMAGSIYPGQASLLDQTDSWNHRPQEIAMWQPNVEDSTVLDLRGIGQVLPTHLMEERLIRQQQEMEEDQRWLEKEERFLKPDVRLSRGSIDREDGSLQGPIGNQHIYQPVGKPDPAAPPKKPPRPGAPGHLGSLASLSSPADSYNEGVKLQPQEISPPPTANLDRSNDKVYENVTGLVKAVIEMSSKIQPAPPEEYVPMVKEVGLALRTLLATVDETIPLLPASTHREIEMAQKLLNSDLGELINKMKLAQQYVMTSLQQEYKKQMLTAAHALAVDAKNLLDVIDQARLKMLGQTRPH

[4] = system: Fibrinogen (Alexa647-labelled); test: Alexa647-fibrinogen binding to printed small molecules – biochemical, small-molecule microarray, 635/667 nm fluorescence, artefact control for SMM control-protein annotation, profiling panel (AID 1131); settings: fibrinogen-A647 binding fluorescence, higher = more signal;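 note: z-score merges 667 nm fluorescence with per-spot signal-to-noise over triplicate slides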
[5] = biological target: Follistatin (Homo sapiens) (UniProt P19883); test: FST protein binding to printed compounds – biochemical, small-molecule microarray, 635/667 nm fluorescence, primary screen (AID 1132); settings: 635 nm fluorescence, higher = more signal
Sequence of Follistatin (Homo sapiens) (P19883 whole entry, looked up): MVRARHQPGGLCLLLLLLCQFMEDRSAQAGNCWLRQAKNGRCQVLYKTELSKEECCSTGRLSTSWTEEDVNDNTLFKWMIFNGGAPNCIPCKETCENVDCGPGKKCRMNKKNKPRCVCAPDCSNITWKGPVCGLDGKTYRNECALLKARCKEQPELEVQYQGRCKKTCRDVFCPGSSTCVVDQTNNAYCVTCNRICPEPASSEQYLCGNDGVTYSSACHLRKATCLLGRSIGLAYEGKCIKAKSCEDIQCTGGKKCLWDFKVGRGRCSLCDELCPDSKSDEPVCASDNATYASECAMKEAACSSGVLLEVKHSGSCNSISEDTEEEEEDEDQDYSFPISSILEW

[6] = biological target: Fibroblast growth factor 2 (Homo sapiens) (UniProt P09038); test: basic fibroblast growth factor binding to printed compounds – biochemical, small-molecule microarray, 635/667 nm fluorescence, primary screen (AID 1133); settings: FGF2, fluorescence 635/667, higher = more signal
Sequence of Fibroblast growth factor 2 (Homo sapiens) (P09038 whole entry, looked up): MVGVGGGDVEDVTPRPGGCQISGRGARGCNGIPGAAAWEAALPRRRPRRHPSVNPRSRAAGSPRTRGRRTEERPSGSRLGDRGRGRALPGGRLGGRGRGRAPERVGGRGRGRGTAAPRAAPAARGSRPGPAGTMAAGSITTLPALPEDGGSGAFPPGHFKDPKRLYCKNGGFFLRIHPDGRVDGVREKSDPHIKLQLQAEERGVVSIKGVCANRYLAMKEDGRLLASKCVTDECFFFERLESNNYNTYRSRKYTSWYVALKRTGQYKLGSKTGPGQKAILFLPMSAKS

[7] = JC-1 mitochondrial potential readout, lung cancer cells – cell-based, A549, JC-1 fluorescence, basal, 24 h, 100 nL, profiling panel (AID 1138); settings: higher = more signal;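 note: A549 lung adenocarcinoma cells under basal conditions with no added stimulus; test concentration not given here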
[8] = system: Lefty1; test: Lefty1 protein binding to printed compounds – biochemical, small-molecule microarray, 635/667 nm fluorescence, primary screen (AID 1139); settings: fluorescence 635/667, higher = more signal
[9] = system: wheat germ agglutinin (Triticum aestivum), Alexa647-labelled; test: Alexa647-WGA lectin binding to printed small molecules – biochemical, small-molecule microarray, 635/667 nm fluorescence, artefact control for SMM control-protein annotation, profiling panel (AID 1140); settings: WGA-A647 binding, 635 nm fluorescence, higher = more signal;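 note: score merges 667 nm feature emission with signal to noise over triplicate slides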
[10] = biological target: Luciferin 4-monooxygenase (Photinus pyralis) (UniProt P08659); test: inhibition of purified Photinus pyralis luciferase – biochemical, luminescence, purified enzyme, 2006 set, primary screen (AID 1141); settings: purified firefly luciferase, SteadyGlo luminescence, 30 min; higher = more signal, called active from +8 up or from −8 down;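 note: cell-free assay with purified firefly luciferase at 100 ng per well in PBS; test concentration not given here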
Sequence of Luciferin 4-monooxygenase (Photinus pyralis) (P08659 whole entry, looked up): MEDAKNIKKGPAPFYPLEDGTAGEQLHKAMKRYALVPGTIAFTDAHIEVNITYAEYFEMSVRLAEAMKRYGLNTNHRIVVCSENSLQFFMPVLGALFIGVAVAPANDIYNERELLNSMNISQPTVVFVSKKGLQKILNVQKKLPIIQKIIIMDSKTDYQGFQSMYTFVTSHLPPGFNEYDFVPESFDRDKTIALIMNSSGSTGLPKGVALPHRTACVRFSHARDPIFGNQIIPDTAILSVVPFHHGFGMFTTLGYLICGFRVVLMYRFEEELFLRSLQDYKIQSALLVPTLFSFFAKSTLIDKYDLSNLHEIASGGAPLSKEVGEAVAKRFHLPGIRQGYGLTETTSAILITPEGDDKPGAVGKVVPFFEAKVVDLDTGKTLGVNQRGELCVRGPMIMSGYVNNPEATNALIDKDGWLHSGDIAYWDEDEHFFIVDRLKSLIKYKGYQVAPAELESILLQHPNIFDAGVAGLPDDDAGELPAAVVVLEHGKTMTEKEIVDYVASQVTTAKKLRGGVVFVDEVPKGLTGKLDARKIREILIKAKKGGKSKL

[11] = system: Wnt5a (protein binding on small-molecule microarray); test: small molecules binding Wnt5a protein – biophysical, small-molecule microarray, 635/667 nm fluorescence, primary screen (AID 1142); settings: 635 nm fluorescence, higher = more signal;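 note: fluorescence read at 667 nm with signal to noise per printed feature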
[12] = ATP-based viability of Huh7 replicon cells – cell-based, CellTiter-Glo luminescence, basal, 48 h, cytotoxicity control for HCV replication inhibitor project, primary screen (AID 1143); settings: higher = more signal, called active from +8 up or from −8 down;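 note: Huh7 hepatoma cells carrying a hepatitis C replication reporter with no stimulus; test concentration not given here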
[13] = Pseudomonas biofilm growth suppression – PAO1 strain, BacTiter-Glo luminescence, LB-PBS, primary screen (AID 1144); settings: P. aeruginosa PAO1 biofilm, 12 h, higher = more signal
[14] = basal CRE-LacZ reporter activity in PC12 – cell-based, unstimulated, primary screen (AID 1145); settings: no forskolin, luminescence, 4.5 h, higher = more signal, called active from +8 up or from −8 down
[15] = forskolin-driven CRE-LacZ activity in PC12 – cell-based, CRE-LacZ reporter, forskolin-stimulated, primary screen (AID 1146); settings: luminescence, 4.5 h, higher = more signal, called active from +8 up or from −8 down;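 note: PC12 cells with 6xCRE LacZ reporter stimulated by forskolin 10 µM; beta-galactosidase reporter signal reflecting CREB driven transcription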
[16] = biological target: Streptavidin (Streptomyces avidinii) (UniProt P22629); test: compounds binding control protein streptavidin – biophysical, small-molecule microarray, 635/667 nm fluorescence, artefact control for SMM compound annotation, primary screen (AID 1147); settings: higher = more signal;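 note: signal reflects streptavidin binding to arrayed compounds as a control protein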
Sequence of Streptavidin (Streptomyces avidinii) (P22629 whole entry, looked up): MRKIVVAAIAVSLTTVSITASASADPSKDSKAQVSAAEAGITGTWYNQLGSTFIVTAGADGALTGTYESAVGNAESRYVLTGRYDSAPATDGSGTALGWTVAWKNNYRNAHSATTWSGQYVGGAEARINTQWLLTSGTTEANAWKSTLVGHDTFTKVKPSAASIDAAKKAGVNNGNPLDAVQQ

[17] = probe aInhba binding on compound microarray – biochemical, small-molecule microarray, 635/667 nm fluorescence, primary screen (AID 1148); settings: higher = more signal;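 note: score merges 667nm spot fluorescence with signal-to-noise for antibody binding to printed compounds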
[18] = biological target: Torsin-1A (Homo sapiens) (UniProt O14656); test: TOR1A wild-type binding on microarray – cell lysate, small-molecule microarray, lysate, 635/667 nm, primary screen (AID 1149); settings: COS7 hTOR1A-WT lysate, 635 nm fluorescence, higher = more signal
Sequence of Torsin-1A (Homo sapiens) (O14656 whole entry, looked up): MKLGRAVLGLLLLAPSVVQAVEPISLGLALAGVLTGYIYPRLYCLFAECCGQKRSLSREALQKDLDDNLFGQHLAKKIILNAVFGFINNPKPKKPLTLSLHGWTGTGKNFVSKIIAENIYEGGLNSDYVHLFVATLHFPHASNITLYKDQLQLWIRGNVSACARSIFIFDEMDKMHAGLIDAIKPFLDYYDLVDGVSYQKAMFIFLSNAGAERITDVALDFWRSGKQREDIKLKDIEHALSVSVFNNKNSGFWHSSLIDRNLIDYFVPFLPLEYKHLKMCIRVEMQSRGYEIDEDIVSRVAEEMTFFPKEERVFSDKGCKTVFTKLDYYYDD

[19] = biological target: Torsin-1A (Homo sapiens) (UniProt O14656); test: torsin A mutant lysate binding on microarrays – cell lysate, small-molecule microarray, COS7 lysate, 635/667 nm fluorescence, primary screen (AID 1150); settings: COS7 hTOR1A mutant lysate, 635 nm fluorescence, higher = more signal;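 note: score pools 667 nm emission and signal to noise measuring lysate protein binding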
[20] = system: Sonic hedgehog protein (Shh); test: Sonic hedgehog microarray binding compounds – biochemical, small-molecule microarray, 635/667 nm fluorescence, primary screen (AID 1151); settings: 635 nm fluorescence, higher = more signal;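 note: Shh protein binding to compounds spotted on small-molecule microarray slides; score combines spot fluorescence intensity with signal-to-noise across triplicate slides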

Structure (SMILES) | composite z-score [1] | composite z-score [2] | composite z-score [3] | composite z-score [4] | composite z-score [5] | composite z-score [6] | z-score [7] | composite z-score [8] | composite z-score [9] | z-score [10] | composite z-score [11] | z-score [12] | z-score [13] | z-score [14] | z-score [15] | composite z-score [16] | composite z-score [17] | composite z-score [18] | composite z-score [19] | composite z-score [20]
C=C(COC)C(=O)CC[C@H](OC(=O)c1ccccc1-c1ccccc1C(=O)O)c1ccc(OCCO)cc1 | 2.56 | 1.08 | 0.033 | 0.879 | 1.42 | 1.35 | -0.66 | 1.59 | 0.564 | -2.22 (inactive) | 0.314 | -0.0319 (inactive) | -0.623 (inactive) | 2.19 (inactive) | -0.42 (inactive) | -0.237 | 0.0906 | 2.29 | 0.383 | 1.81
COCCCNC(=O)[C@@]1(C)c2ccccc2C(=O)N(c2ccc(C)cn2)[C@H]1c1ccc(CO)cc1 | -0.545 | -0.454 | -0.193 | -1.03 | -0.0423 | 0.204 | -0.9 | -0.939 | 0.421 | 0.522 (inactive) | -0.259 | 0.616 (inactive) | -0.252 (inactive) | 0.0279 (inactive) | 0.208 (inactive) | -1.4 | -0.202 | 0.152 | -1.17 | -0.0308
CN1C(=O)C2C=CC(C(O)c3cccc4ccccc34)N(NC(=O)OC(C)(C)C)C2C1=O (stereo not given) | 1.45 | 1.02 | 1.83 | 0.691 | 0.435 | -0.331 | 0.274 | -0.516 | 1.16 | 0.216 (inactive) | 0.611 | 0.227 (inactive) | 0.489 (inactive) | 1 (inactive) | 0.6 (inactive) | 1.51 | 0.723 | 0.104 | 1.41 | -0.271
COC(=O)[C@@]1(Cc2ccc(OC)cc2)[C@H]2c3cc(C(=O)N4CCCC4)n(CCF)c3C[C@H]2CN1C(=O)c1ccccc1 | 2.31 | 1.17 | 0.896 | 1.04 | 0.411 | -0.0251 | -1.32 | -0.3 | 1.06 | 1.49 (inactive) | 2.55 | -2.46 (inactive) | -0.129 (inactive) | 0.972 (inactive) | 0.325 (inactive) | 1.5 | 2.05 | -0.0089 | 0.619 | -0.801
COc1cccc(C)c1NC(=O)O[C@H]1[C@H](OC(=O)Nc2ccccc2)[C@H](OC(=O)Nc2ccccc2)[C@@H](OC)O[C@@H]1CO | 1.44 | 1.26 | 1.01 | 0.442 | 0.615 | -0.21 | 0.138 | -0.337 | 0.861 | -0.852 (inactive) | 0.0166 | -5.44 (inactive) | 0.365 (inactive) | 0.904 (inactive) | -1.49 (inactive) | 1.69 | 0.0301 | 0.513 | 1.05 | 0.349
CCN(CC)c1ccc(N2CC=CC34O[C@@H]5/C=C\CCCOC(=O)C5[C@H]3C(=O)N(CCCCCO)[C@@H]4C2=O)cc1 (stereo not given in full) | -0.617 | -1.39 | -0.722 | -2.57 | -0.785 | -1.26 | 0.965 | -0.758 | -1.19 | -0.918 (inactive) | -0.704 | -0.119 (inactive) | 2.25 (inactive) | 0.605 (inactive) | 0.417 (inactive) | -1.45 | -0.211 | -2.51 | -1.91 | -0.155
CCCNC(=O)[C@@H]1c2ccccc2C(=O)N(CC23CC4CC(CC(C4)C2)C3)[C@H]1c1ccc(CO)cc1 | 0.618 | 1.23 | 0.734 | 0.957 | 1.34 | 0.871 | -1.17 | 0.798 | 0.562 | 0.411 (inactive) | 0.435 | -4.68 (inactive) | -0.929 (inactive) | 0.764 (inactive) | -0.517 (inactive) | 0.673 | -0.118 | 0.92 | -0.0207 | 1.05
COC(=O)[C@@]1(Cc2ccccc2N=[N+]=[N-])N=C(c2ccc(OCCCO)cc2)O[C@H]1c1ccccc1 | 2.23 | 1.13 | 0.771 | 0.422 | 0.465 | 0.19 | -1.26 | 0.138 | 0.0657 | -2.7 (inactive) | 0.748 | -5.42 (inactive) | 0.313 (inactive) | 1.29 (inactive) | -0.688 (inactive) | 0.248 | -0.0403 | -0.89 | 0.305 | 0.175
CCCCC(=C=CC[C@H](O)c1ccccc1OCCO)C[C@H](O)c1ccccn1 | 0.299 | 0.0909 | -0.255 | -0.196 | 1.29 | 1.37 | 0.717 | 1.15 | 0.458 | -0.109 (inactive) | -0.135 | -0.392 (inactive) | -0.0512 (inactive) | 6.34 (inactive) | -0.872 (inactive) | 0.597 | -0.0762 | 0.718 | 1.01 | 1.4
C[C@H]1NC(=O)C([C@@H](C)OCc2ccccc2)NC(=O)[C@@]23C(=O)N[C@@H](Cc4ccccc4)C2[C@H](C)[C@@]2(C)O[C@H]2C3/C=C/CC/C=C/CNC1=O (stereo not given in full) | -0.342 | -0.413 | -0.305 | 0.42 | 0.607 | 0.588 | -0.198 | 0.331 | 0.384 | -0.749 (inactive) | -0.108 | -1.24 (inactive) | 1.27 (inactive) | 4.21 (inactive) | -1.16 (inactive) | -0.0311 | -0.122 | -0.0252 | 0.212 | 0.778
NC(=O)[C@@H]1[C@H]2C(=O)O[C@H](c3ccccc3)[C@H](c3ccccc3)N2[C@H](c2ccccc2OCCO)[C@@]12C(=O)Nc1ccc(C#CCCO)cc12 | 0.553 | -0.464 | 0.155 | 0.947 | -0.0704 | -0.455 | 0.669 | -0.128 | 0.335 | 1 (inactive) | -0.335 | -3.21 (inactive) | -0.663 (inactive) | 0.299 (inactive) | -0.445 (inactive) | 0.837 | -0.0407 | -0.969 | 0.115 | -0.116
